Shown are actives, neighbours in structure and some others; about 4.6% of the full set was active somewhere.
CF NFkB block = cystic fibrosis NF-kB activation inhibition; KKLEB NF-kB-GFP reporter, PAF-induced, GFP fluorescence overnight; inhibition, % at 5 µM; hit rate 0.86% among 360,000; AID 588850;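 active means at least 50% inhibition at 5 µM, scaled per plate between neutral and stimulator controls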;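 further: PAF is a Pseudomonas aeruginosa culture filtrate used as stimulus; plate controls were PAF-stimulated DMSO wells for no effect and unstimulated DMSO wells for full effect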
Peg3 prom inh-1 = inhibitors of Peg3 promoter. AID 588405. hit rate 1.7% among 360,000. inhibition, % at 20 µM. HeLa PEG-Prom luciferase reporter, luminescence, overnight;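 active means inhibition of at least 50% at 20 µM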
HIF-2a inh = inhibitors of HIF-2a | 786-0 RCC cells HIF-2a reporter, luciferase luminescence, overnight | inhibition, % at 18.8 µM | hit rate 0.72% among 360,000 | AID 624352;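 active means inhibition of the luminescence signal of 40% or more relative to plate controls, in a single-dose primary screen at 18.75 µM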
ABHD5 PLIN5 PPI = blocks binding of human ABHD5 to perilipin-5; Q00G26+Q8WTS1; Split G. princeps luciferase complementation, luminescence, 4 h; inhibition, % at 4 µM; hit rate 0.78% among 360,000;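 active means inhibition above the mean inhibition across every tested compound plus 3 SD, cut at about 22% in these data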;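 further: 0% = DMSO only wells and the 100% control is not disclosed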
Target sequence (Q00G26 whole entry, looked up): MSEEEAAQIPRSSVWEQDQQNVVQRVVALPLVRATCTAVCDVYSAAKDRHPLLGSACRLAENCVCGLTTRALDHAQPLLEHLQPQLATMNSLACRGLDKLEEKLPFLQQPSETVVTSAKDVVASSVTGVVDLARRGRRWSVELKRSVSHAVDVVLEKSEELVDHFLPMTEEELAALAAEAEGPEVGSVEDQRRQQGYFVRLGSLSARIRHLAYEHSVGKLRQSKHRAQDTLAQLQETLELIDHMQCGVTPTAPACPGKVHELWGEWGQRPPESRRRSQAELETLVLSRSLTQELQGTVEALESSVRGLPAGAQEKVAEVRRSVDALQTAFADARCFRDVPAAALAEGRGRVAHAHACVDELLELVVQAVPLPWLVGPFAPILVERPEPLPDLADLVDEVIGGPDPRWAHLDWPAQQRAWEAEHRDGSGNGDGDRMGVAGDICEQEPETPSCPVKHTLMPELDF
Target sequence (Q8WTS1 whole entry, looked up): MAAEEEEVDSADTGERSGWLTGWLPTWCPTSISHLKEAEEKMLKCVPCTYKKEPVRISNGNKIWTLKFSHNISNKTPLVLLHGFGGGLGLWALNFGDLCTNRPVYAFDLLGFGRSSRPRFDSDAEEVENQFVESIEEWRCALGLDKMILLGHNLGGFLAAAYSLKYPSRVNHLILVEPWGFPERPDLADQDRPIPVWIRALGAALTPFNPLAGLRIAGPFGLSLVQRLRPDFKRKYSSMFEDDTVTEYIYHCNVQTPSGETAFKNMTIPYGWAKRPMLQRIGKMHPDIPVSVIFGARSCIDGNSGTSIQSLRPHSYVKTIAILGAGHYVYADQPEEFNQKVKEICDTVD
Mdm2 MdmX PPI = disrupts the human Mdm2-MdmX interaction. hit rate 3% among 330,000. inhibition, % at 8 µM. AID 485346. O15151+Q00987. SaOS-2 split-luciferase Mdm2/MdmX complementation, luminescence;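 active means inhibition of at least 50% at 8 µM in the primary screen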
KKLEB tox = CF airway cell cytotoxicity counter-screen. KKLEB CF airway cells viability, ATPlite luminescence, overnight; hits give low values; cells stimulated with P. aeruginosa culture filtrate. activity change (cytotoxicity), % at 5 µM. hit rate 0.36% among 360,000. AID 602141;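 active means corrected activity change at or below -50% at 5 µM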
Mdm2-MdmX conf = confirmation of human Mdm2/MdmX interaction inhibitors | inhibition, % at 8 µM | shares compounds with Mdm2 MdmX PPI | Mdm2-MdmX binding, luminescent assay | hit rate 55% among 10,000; in the data active means inhibition above about 40%
FLuc counter = full-length luciferase inhibition in Mdm2/MdmX counter-screen | shares compounds with Mdm2 MdmX PPI | inhibition, % at 8 µM | SaOS-2 full-length luciferase counterscreen, luminescence | hit rate 77% among 6,200 | AID 504607;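 active means mean inhibition at 8 µM reaching about 37%, which flags the compound as non-specific, limit read from the data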;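 further: p53-null SaOS-2 cells with luciferase driven by a doxycycline-inducible promoter; compound on cells about two nights before reading with doxycycline added after day one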
Peg3 prom inh-2 = Peg3 promoter inhibition confirmation; shares compounds with Peg3 prom inh-1; HeLa PEG-Prom luciferase reporter, luminescence, overnight; inhibition, % at 20 µM; hit rate 84% among 1,300; AID 602417;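 active means at 20 µM dose, 40% or more inhibition averaged across four replicates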
Active calls of the source: *; . = no result shown; ! = not active in a repeat.

SMILES	CF NFkB block	Peg3 prom inh-1	HIF-2a inh	ABHD5 PLIN5 PPI	Mdm2 MdmX PPI	KKLEB tox	Mdm2-MdmX conf	FLuc counter	Peg3 prom inh-2
Cc1ccc(C)c(Cn2c3ccccc3c3cnn(CC(=O)NCCCN4CCCCC4)c(=O)c32)c1	4.9	86.1*	18.9	15.5	92.0*	0.1	47.7*	48.4*	.
COc1ccccc1N1CCN(C(=O)c2sc3ncnc(N4CCN(c5ccccn5)CC4)c3c2C)CC1	11.7	84.4*	6.9	-8.8	56.0*	-22.0	48.0*	87.6*	74.2*
Cc1cc(C)c2nc(NNC(=O)c3ccc(S(=O)(=O)N4CCCCC4)cc3)sc2c1	16.6	55.4*	-14.5	0.9	71.6*	-10.4	45.5*	47.2*	65.5*
Cc1ccc(NC(=O)Nc2ccnc(-c3cccnc3)n2)cc1	-13.7	87.8*	-125.9	-9.1	76.1*	7.0	71.2*	67.8*	67.1*
CCCCCNC(=O)C(c1ccc(-c2ccccc2)cc1)n1c(=O)c(-c2cc3ccccc3[nH]2)nc2ccccc21 (stereo not drawn)	.	.	-29.1	0.7	.	.	.	.	.
O=C1OCCC1Sc1nnc(-c2ccc(Cl)cc2Cl)o1 (stereo not drawn)	8.9	71.4*	75.7*	5.3	77.4*	-14.2	62.1*	48.9*	62.6*
Nc1[nH]c(C(=O)c2ccccc2)c(-c2ccccc2Cl)c1C(=O)c1ccccc1	.	.	-11.2	-3.2	.	.	.	.	.
Cc1cc(NN)nc(Cc2ccccc2)n1	2.0	-1.1	-36.7	-5.5	21.7	1.2	.	.	.
CN1C2CCC1/C(=C\c1ccccc1)C(=O)/C2=C\c1ccccc1	-70.5	72.6*	88.6*	21.4	94.9*	8.6	56.5*	15.2	.
CCN(Cc1ccc2c(c1)OCCO2)C(=O)CN1C(=O)NC2(CCCCC2)C1=O	0.4	-8.9	-1.3	4.0	-8.4	2.3	.	.	.
CC[n+]1ccccc1/C=C/c1ccc(N(C)C)cc1	-34.5	5.2	8.3	4.8	.	9.3	.	.	.
O=C(CS(=O)CC(=O)N(CC(=O)NC1CCCC1)c1ccccc1F)Nc1ccc(F)cc1 (stereo not drawn)	-4.0	21.2	14.9	-4.5	40.6	-3.0	.	.	.
Cc1[nH]c(C)c2c(=O)n(Cc3ccc(Cl)cc3)ncc12	-2.4	7.7	17.2	-1.3	46.6	-4.0	.	.	.
Cc1ccc(-n2[nH]c(=O)c(-c3ccccn3)c2C)cc1	-7.1	73.5*	73.0*	2.8	79.0*	-6.8	81.2*	54.2*	59.2*
CSc1ccc2c(c1)C(N1CCN(C)CC1)Cc1ccccc1S2 (stereo not drawn)	37.3	81.7*!	-4.5	13.9	68.9*	-12.8	29.1	.	84.5*
O=C(N/N=C/c1cc([N+](=O)[O-])ccc1O)c1ccc(COc2ccc3c(c2)CCC3)o1	44.6	52.0*	-23.8	-3.1	94.1*	-21.0	72.0*	50.9*	45.0*
COc1ccc(-c2ccc3c(c2)S(=O)(=O)c2cccc(C(=O)NC4CCCCC4)c2C3=O)cc1OC	20.7	24.8	7.7	-10.4	6.0	-9.9	.	.	.
COc1ccc(-c2c(-c3cc(OC)cc(OC)c3)n(C)c3ccc(-c4ccc(S(N)(=O)=O)cc4)cc23)cc1	39.3	53.1*	19.9	-11.4	56.7*	-12.7	40.0	80.3*	30.3
Cc1ccc2[nH]c3c(c2c1)CCCC3C(N)=O (stereo not drawn)	-4.4	18.6	-5.6	14.0	-0.7	8.5	.	.	.
O=S(=O)(c1cccs1)N1CCN(c2ccnc3cc(Cl)ccc23)CC1	24.9	51.1*	32.7	7.0	57.4*	-18.9	22.7	.	69.2*
